Records with an inconclusive call do not appear. The source made the active and inactive calls. Calls come from the whole dose curve; as a rule, active = well fitted curve in the direction sought with a large enough effect; inconclusive = small, poorly fitted or top-dose-only effect, or another doubt; inactive = no such curve, though single readings can be large; an effect the other way counts as inactive or inconclusive.
Legend:
[1] = Quantitative high throughput screen for delayed death inhibitors of the malarial parasite plastid, 48 hour incubation (AID 488752); note: nearly all actives have a fitted effect of over 65% in size; note: potency is the fitted concentration of half-maximal effect
Summary of the method: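 One parasite generation (48 h, 37 C, 5% CO2) of luciferase-reporter P. falciparum in erythrocytes is run with test compound; decreased luminescence indicates inhibited growth.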

[2] = target: Thioredoxin reductase 1, cytoplasmic (Rattus norvegicus) (UniProt O89049); assay: qHTS Assay for Substrates of Mammalian Selenoprotein Thioredoxin Reductase 1 (TrxR1) (AID 488772);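 note: NADPH fluorescence in the first read after selenite addition and not the 8 min delta; series mostly up to about 57 µM; a drop in NADPH fluorescence below the no-compound background marks a TrxR1 substrate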
Summary of the method: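 Quantitative HTS in Tris-HCl buffer at pH 7.5 with EDTA and Tween-20, using rat TrxR1, 400 uM NADPH and 400 uM selenite (final). A fall in initial NADPH fluorescence relative to background marked substrate behaviour.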

[3] = target: Thioredoxin reductase 1, cytoplasmic (Rattus norvegicus) (UniProt O89049); assay: qHTS Assay for Inhibitors of Mammalian Selenoprotein Thioredoxin Reductase 1 (TrxR1) (AID 488773); conditions: Potency: inhibition; note: nearly all actives have a fitted effect of over 40% in size; note: potency is the fitted concentration of half-maximal effect
Summary of the method: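 Steps: enzyme (90 nM) plus NADPH (400 uM final), 5 min at ~22 deg C; compound added, 15 min; selenite (400 uM final) added; fluorescence followed for 8 min. Concentration-response curves derived from the normalized delta values.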

[4] = target: Flap endonuclease 1 (Homo sapiens) (UniProt P39748); assay: qHTS Validation Assay for the Inhibitors of Human Flap endonuclease 1 (FEN1) (AID 488816); note: potency is the fitted concentration of half-maximal effect
Summary of the method: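 Readings taken at 0 and 15 min after starting the reaction with 50 nM (final) substrate supplied the signal. Compounds had first sat with 10 nM FEN1 reagent for 15 min at room temperature. Values come from Hill-equation concentration-response fits.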

[5] = target: M-phase phosphoprotein 8 (Homo sapiens) (UniProt Q99549); assay: qHTS Validation Assay for Inhibitors for MPP8 Chromodomain Interactions with Methylated Histone Tails (AID 488949); note: nearly all actives have a fitted effect of over 55% in size; note: potency is the fitted concentration of half-maximal effect
Summary of the method: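 MPP8 (50 nM) was pre-bound to 50 nM biotinylated H3(1-18)K9me3 peptide in PBS pH 7.4 with 0.01% Tween-20. Compounds were then added for 30 min at room temperature, and complex disruption was read by AlphaScreen with streptavidin donor and nickel-chelate acceptor beads.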

[6] = target: Chromobox protein homolog 1 (Homo sapiens) (UniProt P83916); assay: qHTS Validation Assay for Inhibitors of HP1-beta Chromodomain Interactions with Methylated Histone Tails (AID 488953); note: nearly all actives have a fitted effect of over 50% in size; note: potency is the fitted concentration of half-maximal effect
Summary of the method: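 Measured as loss of AlphaScreen luminescence from streptavidin donor and nickel acceptor beads (10 ug/mL final) bridging HP1-beta and biotin-H3(1-18)K9me3, each 50 nM. Compounds met the preassembled complex for 30 min at RT.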

[7] = target: Methanococcus maripaludis chaperonin (MmCpn) (UniProt Q6LX38); assay: High-Throughput Screening for Modulators of Cytosolic Chaperonin Activity: MmCpn Primary Screen (AID 488978); note: potency is the fitted concentration of half-maximal effect
Summary of the method: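 MmCpn at 50 nM final was preincubated 5 min at RT with compound. ATP was then added at 30 uM final for 10 min at 37 C. ADP formed was detected by Transcreener HTRF (665/590 nm).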

[8] = target: Transient receptor potential cation channel subfamily V member 1 (Homo sapiens) (UniProt Q8NER1); assay: HTS Assay for Compounds that Act as Enhancers of the Vanilloid Receptor 1 (AID 488979)
Summary of the method: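 Calcium influx kinetics via Fluo-8 (480/520 nm) in TRPV1-expressing cells, 2000/well cultured overnight at 35.5C. Compound-alone read 3 min (agonist phase), followed by EC20 capsaicin challenge for 2 min (enhancer phase).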

[9] = target: D(1A) dopamine receptor (Homo sapiens) (UniProt P21728); assay: HTS Assay for Allosteric Agonists of the Human D1 Dopamine Receptor: Primary Screen for Agonists (AID 488981); note: potency is the fitted concentration of half-maximal effect
Summary of the method: (§1)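 Calcium flux in an inducible, force-coupled HEK293 Trex D1 line (overnight at 30 C): agonist mode is the 180 s kinetic read after compound; potentiator mode is the following 180 s read after dopamine at EC20.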

[10] = target: D(1A) dopamine receptor (Homo sapiens) (UniProt P21728); assay: HTS Assay for Allosteric Agonists of the Human D1 Dopamine Receptor: Primary Screen for Potentiators (AID 488982)
Summary of the method: as §1

Measured: Potency

Chain of Transient receptor potential cation channel subfamily V member 1 (Homo sapiens) (Q8NER1 whole entry, looked up): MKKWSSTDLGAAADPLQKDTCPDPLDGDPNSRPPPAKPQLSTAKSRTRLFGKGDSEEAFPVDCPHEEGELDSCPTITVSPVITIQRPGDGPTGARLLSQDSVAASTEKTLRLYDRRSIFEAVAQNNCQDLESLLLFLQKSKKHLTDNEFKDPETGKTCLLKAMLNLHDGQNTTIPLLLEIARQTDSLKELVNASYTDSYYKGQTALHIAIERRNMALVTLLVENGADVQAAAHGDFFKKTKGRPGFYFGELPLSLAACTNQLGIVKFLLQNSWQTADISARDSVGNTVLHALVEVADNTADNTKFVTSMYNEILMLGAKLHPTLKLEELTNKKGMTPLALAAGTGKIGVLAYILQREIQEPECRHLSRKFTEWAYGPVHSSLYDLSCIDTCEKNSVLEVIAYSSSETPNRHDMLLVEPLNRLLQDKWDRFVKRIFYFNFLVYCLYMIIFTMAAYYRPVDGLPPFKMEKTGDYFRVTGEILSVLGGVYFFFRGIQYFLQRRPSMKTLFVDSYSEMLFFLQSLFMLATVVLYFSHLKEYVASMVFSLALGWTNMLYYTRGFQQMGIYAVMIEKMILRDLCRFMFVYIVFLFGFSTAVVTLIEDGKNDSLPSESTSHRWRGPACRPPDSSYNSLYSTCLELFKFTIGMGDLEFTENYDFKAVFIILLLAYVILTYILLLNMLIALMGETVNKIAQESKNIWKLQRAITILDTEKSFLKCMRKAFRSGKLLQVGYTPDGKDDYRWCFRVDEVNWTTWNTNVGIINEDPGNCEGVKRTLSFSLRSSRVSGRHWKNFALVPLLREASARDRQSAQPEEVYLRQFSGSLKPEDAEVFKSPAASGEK
Chain of Chromobox protein homolog 1 (Homo sapiens) (P83916 whole entry, looked up): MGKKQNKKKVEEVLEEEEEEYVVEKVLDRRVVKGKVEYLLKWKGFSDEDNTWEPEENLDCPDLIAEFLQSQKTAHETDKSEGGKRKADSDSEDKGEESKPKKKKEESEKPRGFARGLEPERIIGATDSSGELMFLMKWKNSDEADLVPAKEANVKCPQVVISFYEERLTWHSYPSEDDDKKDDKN
Chain of Flap endonuclease 1 (Homo sapiens) (P39748 whole entry, looked up): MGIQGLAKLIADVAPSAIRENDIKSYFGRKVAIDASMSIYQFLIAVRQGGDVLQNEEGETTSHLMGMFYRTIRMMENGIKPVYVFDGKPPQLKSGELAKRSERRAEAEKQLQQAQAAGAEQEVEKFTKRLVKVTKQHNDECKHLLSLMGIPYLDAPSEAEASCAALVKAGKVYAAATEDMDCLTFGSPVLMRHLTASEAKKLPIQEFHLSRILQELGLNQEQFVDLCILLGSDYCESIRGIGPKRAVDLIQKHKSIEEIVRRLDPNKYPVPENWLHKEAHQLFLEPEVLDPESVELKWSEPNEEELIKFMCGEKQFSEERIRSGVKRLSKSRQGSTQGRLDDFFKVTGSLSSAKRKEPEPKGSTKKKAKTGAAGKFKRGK
Chain of Thioredoxin reductase 1, cytoplasmic (Rattus norvegicus) (O89049 whole entry, looked up): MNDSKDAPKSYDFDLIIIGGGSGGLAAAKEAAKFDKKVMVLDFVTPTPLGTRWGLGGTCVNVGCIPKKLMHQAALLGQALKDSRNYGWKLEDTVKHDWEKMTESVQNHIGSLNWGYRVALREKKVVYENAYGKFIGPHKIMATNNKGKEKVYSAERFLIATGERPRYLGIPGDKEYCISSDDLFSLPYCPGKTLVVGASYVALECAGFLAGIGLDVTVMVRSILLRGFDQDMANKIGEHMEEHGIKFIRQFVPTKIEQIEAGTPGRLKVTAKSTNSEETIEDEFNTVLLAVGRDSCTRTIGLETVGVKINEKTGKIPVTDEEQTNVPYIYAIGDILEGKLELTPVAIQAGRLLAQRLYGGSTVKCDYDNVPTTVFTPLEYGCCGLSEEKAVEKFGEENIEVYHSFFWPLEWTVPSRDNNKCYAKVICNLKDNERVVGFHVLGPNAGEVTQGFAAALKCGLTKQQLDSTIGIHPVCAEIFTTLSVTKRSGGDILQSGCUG
Chain of M-phase phosphoprotein 8 (Homo sapiens) (Q99549 whole entry, looked up): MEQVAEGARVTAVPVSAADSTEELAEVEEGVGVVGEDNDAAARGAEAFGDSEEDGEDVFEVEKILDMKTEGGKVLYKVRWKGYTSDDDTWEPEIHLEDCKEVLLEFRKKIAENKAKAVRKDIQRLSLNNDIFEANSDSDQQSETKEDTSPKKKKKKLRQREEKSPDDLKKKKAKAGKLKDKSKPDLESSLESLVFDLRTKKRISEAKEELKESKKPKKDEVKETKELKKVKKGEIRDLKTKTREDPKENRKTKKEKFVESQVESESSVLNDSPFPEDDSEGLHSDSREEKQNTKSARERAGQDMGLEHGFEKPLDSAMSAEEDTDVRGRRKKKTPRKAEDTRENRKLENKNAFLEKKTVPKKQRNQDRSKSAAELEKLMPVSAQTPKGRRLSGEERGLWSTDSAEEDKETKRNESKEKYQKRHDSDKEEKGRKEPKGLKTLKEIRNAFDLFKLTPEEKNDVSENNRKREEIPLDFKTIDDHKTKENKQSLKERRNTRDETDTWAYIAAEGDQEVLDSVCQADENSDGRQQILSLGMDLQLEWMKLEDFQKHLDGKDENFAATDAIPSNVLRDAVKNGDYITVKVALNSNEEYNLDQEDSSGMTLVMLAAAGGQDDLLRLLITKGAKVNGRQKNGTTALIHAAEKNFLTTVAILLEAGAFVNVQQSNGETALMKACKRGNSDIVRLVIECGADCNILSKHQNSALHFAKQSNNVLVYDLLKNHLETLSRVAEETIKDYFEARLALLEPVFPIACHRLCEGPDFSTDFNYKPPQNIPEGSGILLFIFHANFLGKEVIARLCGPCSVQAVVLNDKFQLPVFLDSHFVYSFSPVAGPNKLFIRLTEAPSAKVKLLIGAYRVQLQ
Chain of Methanococcus maripaludis chaperonin (MmCpn) (Q6LX38 1-543): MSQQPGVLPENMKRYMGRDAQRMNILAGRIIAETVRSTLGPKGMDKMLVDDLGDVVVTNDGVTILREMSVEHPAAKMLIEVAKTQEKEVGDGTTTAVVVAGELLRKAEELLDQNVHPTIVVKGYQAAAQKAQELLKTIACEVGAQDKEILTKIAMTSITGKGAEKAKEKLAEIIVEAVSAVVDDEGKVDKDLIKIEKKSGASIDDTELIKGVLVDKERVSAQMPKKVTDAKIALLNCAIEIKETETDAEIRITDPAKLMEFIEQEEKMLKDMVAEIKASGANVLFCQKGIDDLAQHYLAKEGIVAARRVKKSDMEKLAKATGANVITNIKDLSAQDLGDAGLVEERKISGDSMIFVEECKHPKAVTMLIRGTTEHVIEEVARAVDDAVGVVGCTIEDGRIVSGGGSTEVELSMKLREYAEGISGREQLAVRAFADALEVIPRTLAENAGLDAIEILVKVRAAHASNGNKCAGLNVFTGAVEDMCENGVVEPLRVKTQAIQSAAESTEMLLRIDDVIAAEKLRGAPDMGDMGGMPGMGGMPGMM
Chain of D(1A) dopamine receptor (Homo sapiens) (P21728 whole entry, looked up): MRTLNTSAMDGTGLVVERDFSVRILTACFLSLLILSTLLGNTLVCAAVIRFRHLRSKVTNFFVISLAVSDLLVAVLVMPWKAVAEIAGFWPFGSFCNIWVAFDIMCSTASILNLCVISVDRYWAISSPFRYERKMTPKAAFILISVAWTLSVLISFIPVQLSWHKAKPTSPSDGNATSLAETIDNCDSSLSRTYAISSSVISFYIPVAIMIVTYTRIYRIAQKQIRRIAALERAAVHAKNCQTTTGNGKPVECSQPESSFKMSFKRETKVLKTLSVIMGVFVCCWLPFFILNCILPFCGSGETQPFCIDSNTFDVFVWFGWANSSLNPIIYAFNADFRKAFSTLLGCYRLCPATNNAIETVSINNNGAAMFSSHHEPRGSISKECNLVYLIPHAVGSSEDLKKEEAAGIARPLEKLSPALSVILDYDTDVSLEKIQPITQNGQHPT

CN(C)CCOC(C)(c1ccccc1)c1ccccn1 (configuration not stated)
inactive: all assays above

CCCn1cnc2c1c(=O)n(CCCCC(C)=O)c(=O)n2C
inactive: all assays above

NC1CCN(c2cccc(Cl)n2)CC1
inactive: all assays above

CC1=C(CC(=O)O)c2cc(F)ccc2/C1=C\c1ccc(S(C)(=O)=O)cc1
active: [6] 0.006 µM
inactive: all other assays above

CC(=O)OCC(=O)[C@@]1(O)CC[C@H]2[C@@H]3CCC4=CC(=O)CC[C@]4(C)[C@H]3C(=O)C[C@@]21C
inactive: all assays above

C#CCN(C)Cc1ccccc1
not listed: [8]
inactive: all other assays above

Nc1cc(=O)[nH]c(N)n1
inactive: all assays above

CC(C)(C(=O)O)c1ccc(C(O)CCCN2CCC(C(O)(c3ccccc3)c3ccccc3)CC2)cc1 (configuration not stated)
inactive: all assays above

CCCCCCCCCCCCCCCC(=O)NCCO
inactive: all assays above

COc1ccc(Cl)cc1C(=O)NCCc1ccc(S(=O)(=O)NC(=O)NC2CCCCC2)cc1
inactive: all assays above

CCN(CC)CCOC(=O)C1(C2CCCCC2)CCCCC1
not listed: [9]
inactive: all other assays above

CCN(CC)CCCC(C)Nc1c2ccc(Cl)cc2nc2ccc(OC)cc12 (configuration not stated)
active: [1] 0.037 µM | [4] 15 µM | [9] 11.2 µM
inactive: [2] | [3] | [7] | [10]

CC(C(O)c1ccc(O)cc1)N1CCC(Cc2ccccc2)CC1 (configuration not stated)
active: [1] 4.65 µM | [9] 11.2 µM
not listed: [8]
inactive: all other assays above

CNC(=O)Oc1ccc2c(c1)[C@]1(C)CCN(C)[C@@H]1N2C
not listed: [5]
inactive: all other assays above

C[C@](N)(Cc1ccc(O)cc1)C(=O)O
inactive: all assays above

CN(C)CC[C@@H](c1ccc(Cl)cc1)c1ccccn1
inactive: all assays above

C=Cc1c(C)c2cc3[nH]c(cc4nc(cc5nc(cc1[nH]2)C(C)=C5CCC(=O)O)C(CCC(=O)O)=C4C)c(C)c3C=C
active: [3] 13.4 µM | [7] 31.6 µM
inactive: all other assays above

OCCN1CCN(CCCN2c3ccccc3Sc3ccc(Cl)cc32)CC1
active: [1] 10.4 µM | [5] 28.2 µM | [6] 31.6 µM
not listed: [8] | [9]
inactive: all other assays above

CC[C@H]1CN2CCc3cc(OC)c(OC)cc3[C@@H]2C[C@@H]1C[C@H]1NCCc2cc(OC)c(OC)cc21
active: [1] 0.117 µM
not listed: [4] | [8]
inactive: all other assays above

CC(C)(C)c1onc(OCP(=O)(O)O)c1CC(N)C(=O)O (configuration not stated)
inactive: all assays above

Cc1cc(N)c2ccccc2[n+]1CCCCCCCCCC[n+]1c(C)cc(N)c2ccccc21
active: [1] 0.37 µM | [4] 21.2 µM | [5] 50.1 µM
not listed: [6]
inactive: all other assays above

CCN(CC)CCNC(=O)c1cc(Cl)c(N)cc1OC
inactive: all assays above

NC(=O)c1ncn([C@@H]2O[C@H](CO)[C@@H](O)[C@H]2O)n1
not listed: [4]
inactive: all other assays above

CC(C)C(=O)c1c(C(C)C)nn2ccccc12
inactive: all assays above

CN1CCN(C2Cc3ccccc3Sc3ccc(Cl)cc32)CC1 (configuration not stated)
active: [6] 14.1 µM
not listed: [8] | [9]
inactive: all other assays above

COCCOC(=O)C1=C(C)NC(C)=C(C(=O)OC/C=C/c2ccccc2)C1c1cccc([N+](=O)[O-])c1 (configuration not stated)
not listed: [1] | [6] | [8]
inactive: all other assays above

CC(CN(C)C)CN1c2ccccc2CCc2ccccc21 (configuration not stated)
active: [6] 28.2 µM
not listed: [1] | [8]
inactive: all other assays above

OCc1cc(C(O)CNCCCCCCOCCCCc2ccccc2)ccc1O (configuration not stated)
inactive: [2] | [3] | [4] | [5] | [7] | [10]

NC(N)=NCCC[C@H](N)C(=O)O
not listed: [4] | [6]
inactive: all other assays above

Nc1ncnc2c1ncn2[C@@H]1O[C@H](CO)[C@@H](O)[C@H]1O
not listed: [1] | [8]
inactive: all other assays above

C[C@]12C[C@H](O)[C@H]3[C@@H](CCC4=CC(=O)CC[C@@]43C)[C@@H]1CC[C@@H]2C(=O)CO
not listed: [1] | [8]
inactive: all other assays above

CC1=C(CC(=O)O)c2cc(F)ccc2/C1=C\c1ccc(S(C)=O)cc1 (configuration not stated)
not listed: [3] | [6] | [8]
inactive: all other assays above

CC(C)(C)[C@]1(O)CCN2C[C@H]3c4ccccc4CCc4cccc(c43)[C@@H]2C1
inactive: [2] | [3] | [4] | [5] | [6] | [7]

CNCCC(Oc1ccc(C(F)(F)F)cc1)c1ccccc1 (configuration not stated)
inactive: [2] | [3] | [4] | [5] | [7] | [10]

CC1=C(/C=C/C(C)=C/C=C/C(C)=C/C(=O)O)C(C)(C)CCC1
not listed: [1] | [3] | [6]
inactive: all other assays above

CNCC(O)c1ccc(O)c(O)c1 (configuration not stated)
not listed: [3] | [4] | [9]
inactive: all other assays above

CSc1ccc2c(c1)C(N1CCN(C)CC1)Cc1ccccc1S2 (configuration not stated)
active: [5] 44.7 µM | [6] 39.8 µM
not listed: [1] | [8]
inactive: all other assays above

CN(C)CCCN1c2ccccc2Sc2ccc(Cl)cc21
inactive: [2] | [3] | [4] | [7]
active: [5] 35.5 µM

CC(C)NC[C@H](O)c1ccc(O)c(O)c1
not listed: [3] | [10]
inactive: all other assays above

CC(CN1c2ccccc2Sc2ccccc21)N(C)C (configuration not stated)
active: [5] 39.8 µM | [6] 39.8 µM
not listed: [3] | [8]
inactive: all other assays above

CCN(CC)C(C)CN1c2ccccc2Sc2ccccc21 (configuration not stated)
active: [6] 0.0299 µM
not listed: [1] | [3] | [8]
inactive: all other assays above

COC(=O)C1=C(C)NC(C)=C(C(=O)OC)C1c1ccccc1[N+](=O)[O-]
inactive: [2] | [4] | [7] | [8] | [9]

CSc1ccc2c(c1)N(CCC1CCCCN1C)c1ccccc1S2 (configuration not stated)
inactive: [2] | [3] | [4] | [7] | [9]
active: [5] 11.2 µM | [6] 28.2 µM

CN(C)CCC=C1c2ccccc2CCc2ccccc21
inactive: [2] | [3] | [4] | [7] | [9]

O=C1N=C(O)CN1/N=C/c1ccc(-c2ccc([N+](=O)[O-])cc2)o1
inactive: [3] | [4] | [5] | [7] | [9] | [10]
